In PubChem BioAssay (Tox21):
Inconclusive results are not listed. Values without a mark were called inactive. The source made the active and inactive calls. Calls come from the whole dose curve.

molecular target: Beta-2 adrenergic receptor (Homo sapiens) (UniProt P07550); test: Adrenergic beta2 receptor (ADRB2) small molecule agonists, cell-based qHTS assay (AID 1963593); conditions: CHO-ADRB2 cells, cAMP HTRF, 30 min; series mostly up to 92.4 µM; activation: at the top concentration
Source text: National Center for Advancing Translational Sciences [NCATS]
Division of Preclinical Innovation [DPI]
U.S. Environmental Protection Agency [EPA]
National Institutes of Environmental Health Sciences [NIEHS]
National Toxicology Program [NTP]
U.S. Food and Drug Administration [FDA]
Beta adrenergic receptors (Beta-ARs) belong to the G-protein coupled receptor (GPCR) superfamily, includes three subtypes - beta1, beta2, and beta3. Beta1-AR is the predominant receptor subtype expressed in the heart, and beta2-AR is expressed in the kidney, lung, blood vessel and in the heart, and beta3 is found in the adipocytes. Beta1 and 2 ARs couple to Gs protein and elevate cyclic adenosine mono phosphate (cAMP), which activates protein kinase A and leads to the downstream signaling responsible for the physiological actions. Beta-AR agonists or antagonists are the most prescribed therapeutic agents for heart failure and asthma, and these were one of the first target receptors for the rational drug design. Tox21 10K compound library was screened using the cAMP-Gs dynamic assay (Cisbio Bioassays, Shelton, CT) to identify agonists/antagonists of the Gs-coupled human adrenergic, beta2 receptor (ADRB2) in the CHO-ADRB2 cell line (Codex BioSolutions, Inc. Gaithersburg, MD), which stably over-expresses ADRB2. The principle of cAMP-Gs dynamic assay is based on HTRF technology, which facilitates the fluorescence resonance energy transfer (FRET) between donor Europium cryptate and acceptor d2-labeled cAMP. The cAMP generated within cells competes with the red acceptor, d2-labled cAMP, for binding to the monoclonal anti-cAMP-cryptate (Europium donor). An increase in intracellular cAMP leads to the disruption of FRET signal, and the signal is inversely proportional to the cAMP concentration. Isoproterenol HCl (Sigma-Aldrich, St. Louis, MO) was used as a positive control in the screening.
Tox21 Assay Protocol Summary:
CHO-ADRB2 cells were dispensed at 1,000/well in 4uL assay medium into white/solid 1536-well plates (Greiner Bio-One North America Inc., Monroe, NC) using a Multidrop Combi dispenser (ThermoFisher Scientific, Waltham, MA). The assay plates were incubated at 37C and 5% CO2 for an overnight (18-20hr). Then positive control and test compounds dissolved in DMSO were transferred to the assay plates at 23nL using a Pintool station (Wako, San Diego, CA). Following the compound and positive control transfer, 1uL stimulation mix containing 100uM IBMX and 25uM Ro-20-1724 was added to each well of the assay plates using BioRAPTR Flying Reagent Dispenser (FRD, Beckman Coulter, Brea, CA). The assay plates were incubated at room temperature for 0.5hr. Then 2.5ul each d2-labled cAMP and anti-cAMP-cryptate solutions were added separately to each well of the assay plates using an FRD and the assay plates were incubated at room temperature for 1hr.
% is set by controls: 0 for no effect and ±100 for the full control effect.

Chain of Beta-2 adrenergic receptor (Homo sapiens) (P07550 whole entry, looked up): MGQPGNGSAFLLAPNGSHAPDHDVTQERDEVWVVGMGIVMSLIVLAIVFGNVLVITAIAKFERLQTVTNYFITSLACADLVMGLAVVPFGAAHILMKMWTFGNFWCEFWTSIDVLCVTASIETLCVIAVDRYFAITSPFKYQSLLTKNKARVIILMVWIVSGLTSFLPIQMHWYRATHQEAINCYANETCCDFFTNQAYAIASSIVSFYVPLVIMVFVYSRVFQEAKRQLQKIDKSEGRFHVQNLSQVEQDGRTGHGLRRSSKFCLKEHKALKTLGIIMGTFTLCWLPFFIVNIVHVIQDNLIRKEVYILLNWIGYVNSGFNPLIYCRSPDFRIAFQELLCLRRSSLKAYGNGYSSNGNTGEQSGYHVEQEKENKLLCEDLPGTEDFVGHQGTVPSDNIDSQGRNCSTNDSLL

SMILES | Potency | activation
NC(=O)NO | inactive | –
CCCCCCO | – | 2.63%
COc1ccc([C@@H]2CC(=O)c3c(O)cc(O[C@@H]4O[C@H](CO[C@@H]5O[C@@H](C)[C@H](O)[C@@H](O)[C@H]5O)[C@@H](O)[C@H](O)[C@H]4O)cc3O2)cc1OC | – | -20.5%
Cc1cccc(C(=O)O)c1 | – | -13.4%
Cc1cccc(C)c1 | inactive | –
CCOC(=O)CC(=O)OCC | – | -12.9%
NCCN1CCNCC1 | – | 3.95%
CCCCOC(=O)c1ccc(N)cc1 | inactive | –
c1ccc2scnc2c1 | – | 4.16%
ClC1=C(Cl)C(Cl)(Cl)C(Cl)=C1Cl | inactive | –
Cc1cccc(O)c1C | inactive | –
COc1ccc([N+](=O)[O-])cc1N | inactive | –
COc1cc([C@@H]2c3cc4c(cc3[C@H](O)[C@H]3COC(=O)[C@H]23)OCO4)cc(OC)c1OC | – | -24.3% [at 42.5 µM]
Cc1ccc2c(n1)Oc1ccc(C(C)C(=O)OCC(=O)N(C)C)cc1C2 (stereo not given) | – | -5.92% [at 42.5 µM]
O=C(O)CCCC[C@@H]1SC[C@@H]2NC(=O)N[C@@H]21 | – | -15.6%
C=C(C#N)C(=O)OCC | – | 38.7%
c1ccncc1 | – | -19.1%
CCCCCCCCCCCCCCCC[N+](C)(C)Cc1ccccc1 | – | 3.29% [at 42.5 µM]
C=C(C)CC(C)(C)C | inactive | –
NS(=O)(=O)c1cc(C(=O)O)c(NCc2ccco2)cc1Cl | – | -17.5%

SMILES | Potency | activation
CCCCC/C=C\C/C=C\CCCCCCCC(=O)OC | – | 1.22%
CSc1ccc(Cl)cc1 | – | 1.11%
CCCCCCCC(=O)OC | – | 15.2%
O=C(O)Cc1cccc2ccccc12 | inactive | –
NC(=O)/N=N/C(N)=O | – | 5.46%
CN(C)C(=O)Nc1ccc(Cl)c(Cl)c1 | inactive | –
Nc1nc2ncc(CNc3ccc(C(=O)N[C@@H](CCC(=O)O)C(=O)O)cc3)nc2c(=O)[nH]1 | inactive | –
CCCCC(CC)COC(=O)c1ccc(C(=O)OCC(CC)CCCC)cc1 (stereo not given) | inactive | –
Cc1cc(C(C)(C)C)c(O)c(C(C)(C)C)c1 | inactive | –
CC(O)C(=O)O (stereo not given) | inactive | –
C[C@@H](O)[C@H]1C(=O)N2C(C(=O)O)=C(S[C@@H]3CN[C@H](C(=O)N(C)C)C3)[C@H](C)[C@H]12 | – | -15.2% [at 42.5 µM]
COc1ccc(C(=O)c2ccccc2)c(O)c1 | – | 1.52% [at 42.5 µM]
Nc1ccc(Cl)cc1Cl | – | -38%
O=S(=O)(O)NC1CCCCC1 | – | -21.4% [at 19 µM]
Cc1ncc([N+](=O)[O-])n1CCO | inactive | –
F[B-](F)(F)F | – | 16.5%
O=C(O)c1cn(-c2ccc(F)cc2)c2cc(N3CCNCC3)c(F)cc2c1=O | – | -25.8% [at 19 µM]
O=C(Cl)c1c(Cl)c(Cl)c(C(=O)Cl)c(Cl)c1Cl | – | -1.32%
NCCS(=O)(=O)O | – | 4.96% [at 42.5 µM]
CCCCC(CC)COC(=O)c1ccc(N(C)C)cc1 (stereo not given) | inactive | –
